From PubChem BioAssay AID504690 (Sanford-Burnham Center for Chemical Genomics, 2011)
Among all 350,000 compounds or so, about 2,700 (0.77%) were called active. For the sample, actives were picked, then their nearest neighbours and some compounds at random. Unmarked numbers belong to inactive results.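 How the source made its calls: active means inhibition reaching at least a set limit at 20 µM in the primary screen (cut at about 59% in these data); inactive means the rest.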

system: glucose-6-phosphate dehydrogenase-6-phosphogluconolactonase (Plasmodium falciparum 3D7); experiment: inhibition of malaria parasite G6PD (PfGluPho) – biochemical, fluorescence intensity, uHTS, primary screen (AID 504690); conditions: PfGluPho enzyme, NADPH resazurin-diaphorase fluorescence; at 20 µM; stronger effect = higher value;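 further: 0% = DMSO wells with substrate and 100% = DMSO wells lacking glucose-6-phosphate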

Row | Compound | inhibition
1 | C=CC(=O)Nc1ccc(Nc2ccnc(Nc3ccc(N4CCN(C)CC4)cc3)n2)cc1 | 77.4% (active)
2 | CCc1cccc2c3c([nH]c12)C(CC)(CC(=O)O)OCC3 (stereo not given) | -16.9%
3 | CCCCCN(C(=O)CCC(=O)OCC(=O)NCc1ccc(OC)cc1)c1c(N)n(CCCC)c(=O)[nH]c1=O | 6.98%
4 | CCOC(=O)[C@@H]1[C@H]2COc3ccc(Br)cc3[C@H]2N2C(=O)N(c3ccc(Cl)cc3)C(=O)[C@@]12C | 9.82%
5 | O=C(CSc1nnc(SCc2ccc(F)cc2)s1)Nc1ccc(C(=O)O)cc1 | -15.7%
6 | COC(=O)CCCC1=CC2=CC(=O)C(C)(OC(=O)c3cccs3)C(=O)C2=CN1c1cccc(C#N)c1 (stereo not given) | 31.5%
7 | Cc1ccc(-c2cc(N)on2)cc1 | 8.69%
8 | CC1CCC(CN2CCN=C2N(C)C)CC1 (stereo not given) | -9.19%
9 | COC(=O)CCc1sc(Nc2ccc(Br)cc2)nc1-c1ccc(OC)cc1 | 64.3% (active)
10 | CCOC(=O)CSc1nnc(NC(=O)c2cccc(S(=O)(=O)N3CCCC3)c2)s1 | -21.8%
11 | O=C(O)C1CCCN1c1nc(Cl)ccc1[N+](=O)[O-] (stereo not given) | 26.3%
12 | O=C(/C=C/c1ccco1)Nc1ccc(Oc2ccccc2)cc1 | 62.8% (active)
13 | COc1ccc(C(=O)OC(C)C(=O)NC2CCCC2)cc1S(=O)(=O)N1CCOCC1 (stereo not given) | -8.93%
14 | CCC1(CC)NC(=O)N(CC(=O)OCC(=O)Nc2ccc(C(F)(F)F)cc2)C1=O | 3.64%
15 | COc1ccc(Cl)cc1NC(=O)COc1ccc2c(c1)OCO2 | -7.15%
16 | CCc1nnc(NC(=O)CSc2nc3c(c(=O)n2-c2ccccc2OC)SCC3)s1 | 43%
17 | O=C(Nc1ccc(S(=O)(=O)N2CCOCC2)cc1)c1ccc2ncsc2c1 | 72.8% (active)
18 | CCn1nnc2cc(C(=O)Nc3ccc(C(=O)OC(C)C)cc3)ccc21 | 22.8%
19 | COc1ccc(C(C)NC(=O)C2CCCC2)cc1 (stereo not given) | -12.4%
20 | O=C(Nc1cccc(Cl)c1)c1cc(S(=O)(=O)N2CCCCC2)c[nH]1 | -8.02%
21 | Brc1ccc(C2=CC(c3ccco3)n3ncnc3N2)cc1 (stereo not given) | 23.3%
22 | COc1ccc(NC(=O)COC(=O)C2COc3ccccc3O2)cc1 (stereo not given) | -2.2%
23 | CCCCNC(=O)c1ccccc1NC(=O)C1=C(C)OCCS1 | -13.5%

Row | Compound | inhibition
24 | CN(C)CCCNC(=S)N1CCN(c2nc(-c3ccccc3)cs2)CC1 | 7.81%
25 | CCCCN1Cc2c(nc3cc(-c4ccccc4)[nH]n3c2=O)C1=O | -27.7%
26 | COc1cc(C(=O)CCc2ccc3c(c2)OCO3)cc(OC)c1OC | 31.9%
27 | CCOc1cccc(/C=N/N2C(=O)CSC2=S)c1O | 60.8% (active)
28 | CN(C)c1ccc(-c2nnc(-c3cccnc3)o2)cc1 | 3.13%
29 | CC(=O)c1ccc(NC(=O)C2CCCN2S(=O)(=O)c2cccs2)cc1 (stereo not given) | 14.3%
30 | O=c1c2c(nc3cc(-c4cccc(Cl)c4)[nH]n13)CCCC2 | 75% (active)
31 | Cc1ccc(C2CC(c3cccc(Br)c3)n3nc(N)nc3N2)cc1 (stereo not given) | 18%
32 | COCCNC(=O)NC(=O)COC(=O)C1(c2ccc(Cl)cc2)CC1 | 8.76%
33 | O=C(Nc1ccc(N2CCN(C(=O)c3ccccc3)CC2)c(Cl)c1)c1cccnc1 | 17.8%
34 | CCC(C)C(=O)Nc1cc([N+](=O)[O-])ccc1Cl (stereo not given) | -12.1%
35 | CC(C)(C)c1cc(=O)n2c(nc3ccccc32)[nH]1 | 12.8%
36 | CC(=O)Nc1ccc(-c2cn3cccnc3n2)cc1 | 2.85%
37 | COc1ccccc1CNC(=O)COn1nnc2ccc(S(=O)(=O)N3CCOCC3)cc21 | -5.31%
38 | COc1ccccc1-n1c(=S)[nH]c2c(sc(=S)n2-c2ccc(C)cc2C)c1=O | 78.9% (active)
39 | Cc1cc(C(C)(C)C)cc(C)c1N | 12.1%
40 | O=C(c1ccc(Br)o1)N(c1ccccn1)C1CCCCC1 | -15.9%
41 | COC(=O)/C=C\C(=O)Nc1cccc([N+](=O)[O-])c1 | 45.2%
42 | COc1c(O)ccc2c1CN1CCc3cc4c(cc3C1C2)OCO4 (stereo not given) | 75.1% (active)
43 | O=C(COC(=O)Cn1cnc2ccccc2c1=O)NCc1ccccc1Cl | 11%
44 | O=c1c2ccccc2nnn1CSc1nc2sc3c(c2c(=O)n1CC1CCCO1)CCC3 (stereo not given) | 13.2%
45 | CCc1c(C)[nH]c(=S)c(C#N)c1C | 60.6% (active)
46 | O=C(COC(=O)c1ccc([N+](=O)[O-])o1)NC12CC3CC(CC(C3)C1)C2 | 23.2%

Row | Compound | inhibition
47 | CC(=O)N(C)c1ccc(NC(=O)Nc2cccc3ccccc23)cc1 | -6.82%
48 | O=C(N/N=C/c1cccc(Br)c1)c1ccc(N2CCCC2=O)cc1 | 9.79%
49 | Cc1cc(C)n2nc(CNS(=O)(=O)c3c(F)c(F)c(F)c(F)c3F)nc2n1 | -12.8%
50 | CCN(C(=O)CSc1nnc(-c2ccc(OC(F)F)cc2)n1N)C1CCS(=O)(=O)C1 (stereo not given) | -3.99%
51 | CN(Cc1ccccc1)S(=O)(=O)c1nnc(NC(=O)c2ccccc2F)s1 | 27.5%
52 | Cc1ccc(OCCNC(=O)CNC(=O)c2ccc(C)c(C)c2)cc1 | -19.6%
53 | Cc1ccc(CSc2ccc(S(=O)(=O)N3CCCCC3)cn2)cc1 | 10.9%
54 | C[C@@H]1CCCCO[C@H](CN(C)Cc2ccccc2)[C@@H](C)CN([C@H](C)CO)C(=O)c2cc(NS(=O)(=O)c3ccc(Cl)cc3)ccc2O1 | 36.3%
55 | CNN/C(N=Cc1ccc([N+](=O)[O-])s1)=N\S(=O)(=O)c1cc(C)c(Cl)cc1SCc1ccccc1 | 5.23%
56 | COc1cc(S(=O)(=O)N2CCOCC2)ccc1NC(=O)COc1ccc(N(C)S(=O)(=O)c2ccc(C)cc2)cc1 | 3.13%
57 | O=C(NCC1CCCO1)c1cc2c(s1)CCCC2 (stereo not given) | 14%
58 | Cc1ccc(NC(=O)OCCNC(=O)c2ccncc2)cc1 | -14.7%
59 | O=C(NCc1cccc(CNC(=O)Nc2cccc(O)c2)c1)Nc1cccc(O)c1 | 11%
60 | Cc1cccn2c(CN(C)C3CCCc4ccccc43)c(C(=O)N3CCOCC3)nc12 (stereo not given) | 62.9% (active)
61 | COC(=O)C1(CCSC)NC(c2ccc(OC)cc2OC)C2C(=O)N(c3cccc(C(C)=O)c3)C(=O)C21 (stereo not given) | -2.47%
62 | O=C(C1CC(=O)N(C2CCCCC2)C1)N1CCN(c2ccccc2)CC1 (stereo not given) | 1.77%
63 | O=C(Nc1ccccc1C(=O)N1CCOCC1)C1CCC(=O)N1C1CCCC1 (stereo not given) | -1.14%
64 | Cn1c(-c2ccco2)nc2cc3ccccc3cc21 | 60.5% (active)
65 | CNC(=O)c1sc(Nc2ccc(OCc3ccccc3)cc2)nc1C | 19.4%
66 | O=C1CSC(=S)N1c1ccc(O)cc1 | -5.81%
67 | COc1ccc(CCn2c(NN=C3CCCC3)nc3c2c(=O)[nH]c(=O)n3C)cc1 | 77.3% (active)
68 | O=[N+]([O-])c1ccc(N2CCN(c3ccc(O)cc3)CC2)c(Cl)c1 | 61.5% (active)
69 | CCOc1ccccc1Nc1ccc2nonc2c1[N+](=O)[O-] | 77.2% (active)

Row | Compound | inhibition
70 | CCOC(=O)C1CCCN(CCSc2ccc(C)cc2)C1 (stereo not given) | -1.97%
71 | COc1ccc(CN2CCCC(C(=O)N3CCCCC3)C2)cc1 (stereo not given) | 0.72%
72 | COc1ccc(-c2c(C)cc3oc(=O)cc(-c4ccccc4)c3c2C)cc1C=O | 1.07%
73 | COC(=O)CSc1nc2c(c(C3CC=CCC3)c1C#N)CCC2 (stereo not given) | -38.4%
74 | CC(C)c1cc(C(N)=O)c(NC(=O)c2cccc(COc3ccc(Br)cc3)c2)s1 | 17.7%
75 | Cc1ccc(S(=O)(=O)N2C[C@H]3C(=O)C[C@@H](c4cccc5ccccc45)N(S(=O)(=O)c4ccc(C)cc4)[C@H]3C[C@H]2c2ccc(Cl)cc2)cc1 | 7.92%
76 | CCOc1ccc(-n2c(N)c(C(=O)NCC3CCCO3)sc2=S)cc1 (stereo not given) | 67.6% (active)
77 | O=C(Nc1ccc(F)cc1)c1cc2c(s1)CCCC2 | 75.7% (active)
78 | c1ccc2cc3c(NCCN4CCOCC4)ccnc3cc2c1 | 6.78%
79 | COCCNC(=O)Nc1ccc2nc(-c3ccco3)c(-c3ccco3)nc2c1 | 66.8% (active)
80 | CCc1cccc(NC(=S)N(CCN(C)C)C2CCN(C(C)C)CC2)c1 | -1.59%
81 | CCc1nonc1NC(=O)c1oc2ccc(Cl)cc2c1C | -9.82%
82 | COc1ccc2cc(-c3[nH]ncc3CNCCn3nc(C)cc3C)ccc2c1 | -4.25%
83 | O=C(NC1CCc2ccccc21)C12CN(Cc3ccccc3)CC1C(c1cccc([N+](=O)[O-])c1)=NO2 (stereo not given) | 3.16%
84 | O=C1CCC(C(=O)OCC(=O)Nc2ccc(OC(F)F)cc2)=NN1 | 3.76%
85 | COc1ccc2oc(=O)cc(CN3CCOCC3)c2c1 | -5.99%
86 | CCC(=O)N1CCC(C(N)=O)(N2CCCCC2)CC1 | -1.08%
87 | CCCCn1nc(C(=O)Nc2ccc(S(=O)(=O)Nc3ncccn3)cc2)c2ccccc2c1=O | -8.76%
88 | CC1(c2ccccc2)NC(=O)N(CC(=O)N2CC(=O)Nc3ccccc32)C1=O (stereo not given) | 4.26%
89 | COc1ccc(C(=O)Nc2cc(C)c(NC(=O)c3ccccc3OC)cn2)cc1 | 79.1% (active)
90 | COc1ccc(-n2cnc3cc(NCc4ccco4)ccc32)cc1 | 23.7%
